Among all 5,500 compounds or so, about 2,000 (36%) were called active. Inconclusive results (about 18%) are left out. Cut-off read from the data, not from the text of the source: active = normalized growth mostly below about 0.91 (no sharp cut-off); inconclusive = no clear call, values can overlap the other calls; inactive = mostly above about 0.92. Some of the results follow.
Assay: chemical genetic growth profiling, strain panel (AID 1159580);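 note: tested at 20 µM; growth read once vehicle control cultures reached saturation at 30 °C; 1 = growth at the plate median or of vehicle wells; lower values mean less growth of the strain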
Details: growth OD

Measured: normalized growth

COc1cc([C@@H]2c3cc4c(cc3[C@H](OC(C)=O)[C@H]3COC(=O)[C@H]23)OCO4)cc(OC)c1OC
inactive: S. cerevisiae deletion strains, locus YJR066W, strain TOR1, stronger effect = lower value 0.932 | S. cerevisiae deletion strains, locus YKL009W, strain mrt4, stronger effect = lower value 0.972 | S. cerevisiae deletion strains, locus YKL068W, stronger effect = lower value 0.988 | S. cerevisiae deletion strains, locus YKL085W, strain MDH1 (second series), stronger effect = lower value 1 | S. cerevisiae deletion strains, locus YKL085W, strain MDH1, stronger effect = lower value 1 | S. cerevisiae deletion strains, locus YKL160W, strain elf1, stronger effect = lower value 0.999 | S. cerevisiae deletion strains, locus YKL190W, strain CNB1, stronger effect = lower value 1 | S. cerevisiae deletion strains, locus YKR001C, strain vps1, stronger effect = lower value 0.976 | S. cerevisiae deletion strains, locus YKR026C, strain gcn3, stronger effect = lower value 1.01 | S. cerevisiae deletion strains, locus YKR091W, strain srl3, stronger effect = lower value 1.01 | S. cerevisiae deletion strains, locus YLL001W, strain dnm1, stronger effect = lower value 1 | S. cerevisiae deletion strains, locus YLL026W, stronger effect = lower value 1.01 | S. cerevisiae deletion strains, locus YLL041C, strain sdh2, stronger effect = lower value 1.01 | S. cerevisiae deletion strains, locus YLR027C, strain aat2, stronger effect = lower value 1 | S. cerevisiae deletion strains, locus YLR039C, strain RIC1, stronger effect = lower value 0.954 | S. cerevisiae deletion strains, locus YLR058C, strain SHM2, stronger effect = lower value 0.998 | S. cerevisiae deletion strains, locus YLR102C, strain apc9, stronger effect = lower value 0.974 | S. cerevisiae deletion strains, locus YLR113W, strain HOG1, stronger effect = lower value 1.07 | S. cerevisiae deletion strains, locus YLR221C, strain rsa3, stronger effect = lower value 1.01 | S. cerevisiae deletion strains, locus YLR258W, strain gsy2, stronger effect = lower value 0.997 | S. cerevisiae deletion strains, locus YLR262C, strain YPT6 (second series), stronger effect = lower value 0.914 | S. cerevisiae deletion strains, locus YLR262C, strain YPT6, stronger effect = lower value 0.933 | S. cerevisiae deletion strains, locus YLR268W, strain sec22, stronger effect = lower value 0.984 | S. cerevisiae deletion strains, locus YLR320W, strain mms22, stronger effect = lower value 1 | S. cerevisiae deletion strains, locus YLR330W, strain CHS5, stronger effect = lower value 0.994 | S. cerevisiae deletion strains, locus YLR342W, strain FKS1 (second series), stronger effect = lower value 0.995 | S. cerevisiae deletion strains, locus YLR342W, strain FKS1, stronger effect = lower value 1.01 | S. cerevisiae deletion strains, locus YLR357W, strain rsc2, stronger effect = lower value 1.06 | S. cerevisiae deletion strains, locus YLR370C, strain arc18, stronger effect = lower value 1.01 | S. cerevisiae deletion strains, locus YLR371W, strain rom2, stronger effect = lower value 0.992 | S. cerevisiae deletion strains, locus YLR384C, strain iki3, stronger effect = lower value 1.02 | S. cerevisiae deletion strains, locus YLR418C, strain cdc73, stronger effect = lower value 0.971 | S. cerevisiae deletion strains, locus YML016C, strain PPZ1, stronger effect = lower value 0.997 | S. cerevisiae deletion strains, locus YML032C, strain rad52, stronger effect = lower value 0.97 | S. cerevisiae deletion strains, locus YML120C, strain ndi1, stronger effect = lower value 1 | S. cerevisiae deletion strains, locus YML124C, strain tub3, stronger effect = lower value 0.984 | S. cerevisiae deletion strains, locus YMR058W, strain fet3, stronger effect = lower value 1.01 | S. cerevisiae deletion strains, locus YMR078C, strain ctf18, stronger effect = lower value 0.99 | S. cerevisiae deletion strains, locus YMR125W, strain sto1, stronger effect = lower value 1.01 | S. cerevisiae deletion strains, locus YMR129W, stronger effect = lower value 1 | S. cerevisiae deletion strains, locus YMR205C, strain PFK2, stronger effect = lower value 1.02 | S. cerevisiae deletion strains, locus YMR223W, strain ubp8, stronger effect = lower value 0.974 | S. cerevisiae deletion strains, locus YMR231W, strain pep5, stronger effect = lower value 0.997 | S. cerevisiae deletion strains, locus YMR307W, strain GAS1, stronger effect = lower value 1.02 | S. cerevisiae deletion strains, locus YNL067W, strain RPL9B, stronger effect = lower value 1.01 | S. cerevisiae deletion strains, locus YNL071W, strain lat1, stronger effect = lower value 1.01 | S. cerevisiae deletion strains, locus YNL128W, strain TEP1, stronger effect = lower value 0.992 | S. cerevisiae deletion strains, locus YNL183C, strain NPR1, stronger effect = lower value 0.993 | S. cerevisiae deletion strains, locus YNL209W, strain ssb2, stronger effect = lower value 0.996 | S. cerevisiae deletion strains, locus YNL233W, strain BNI4, stronger effect = lower value 0.997 | S. cerevisiae deletion strains, locus YNL248C, strain rpa49, stronger effect = lower value 1.01 | S. cerevisiae deletion strains, locus YNL250W, strain rad50, stronger effect = lower value 0.985 | S. cerevisiae deletion strains, locus YNL271C, strain bni1, stronger effect = lower value 0.983 | S. cerevisiae deletion strains, locus YNL298W, strain CLA4, stronger effect = lower value 0.997 | S. cerevisiae deletion strains, locus YNL307C, strain MCK1, stronger effect = lower value 0.98 | S. cerevisiae deletion strains, locus YNL322C, strain KRE1 (second series), stronger effect = lower value 1.03 | S. cerevisiae deletion strains, locus YNR049C, strain mso1, stronger effect = lower value 1 | S. cerevisiae deletion strains, locus YNR052C, strain pop2, stronger effect = lower value 0.973 | S. cerevisiae deletion strains, locus YOL006C, strain TOP1, stronger effect = lower value 0.861 | S. cerevisiae deletion strains, locus YOL012C, strain htz1 1.23 | S. cerevisiae deletion strains, locus YOL147C, strain pex11, stronger effect = lower value 0.981 | S. cerevisiae deletion strains, locus YOR001W, strain rrp6, stronger effect = lower value 1 | S. cerevisiae deletion strains, locus YOR061W, strain CKA2, stronger effect = lower value 0.994 | S. cerevisiae deletion strains, locus YOR069W, strain VPS5, stronger effect = lower value 0.99 | S. cerevisiae deletion strains, locus YOR070C, strain gyp1, stronger effect = lower value 1.01 | S. cerevisiae deletion strains, locus YOR080W, strain dia2, stronger effect = lower value 1 | S. cerevisiae deletion strains, locus YOR083W, strain WHI5, stronger effect = lower value 1 | S. cerevisiae deletion strains, locus YOR106W, strain vam3, stronger effect = lower value 1.02 | S. cerevisiae deletion strains, locus YOR136W, strain idh2, stronger effect = lower value 0.98 | S. cerevisiae deletion strains, locus YOR144C, strain elg1, stronger effect = lower value 0.99 | S. cerevisiae deletion strains, locus YOR184W, strain ser1, stronger effect = lower value 1.01 | S. cerevisiae deletion strains, locus YOR231W, strain MKK1, stronger effect = lower value 0.972 | S. cerevisiae deletion strains, locus YOR265W, strain rbl2, stronger effect = lower value 1.01 | S. cerevisiae deletion strains, locus YOR270C, strain vph1, stronger effect = lower value 0.921 | S. cerevisiae deletion strains, locus YOR290C, strain snf2, stronger effect = lower value 1 | S. cerevisiae deletion strains, locus YOR316C, strain cot1, stronger effect = lower value 0.992 | S. cerevisiae deletion strains, locus YPL051W, strain arl3, stronger effect = lower value 1 | S. cerevisiae deletion strains, locus YPL078C, strain atp4, stronger effect = lower value 0.998 | S. cerevisiae deletion strains, locus YPL106C, strain sse1, stronger effect = lower value 1.02 | S. cerevisiae deletion strains, locus YPL240C, strain hsp82, stronger effect = lower value 1.01 | S. cerevisiae deletion strains, locus YPL256C, strain CLN2, stronger effect = lower value 0.986 | S. cerevisiae deletion strains, locus YPR119W, strain clb2, stronger effect = lower value 0.986 | S. cerevisiae deletion strains, locus YPR141C, strain kar3, stronger effect = lower value 0.98 | S. cerevisiae deletion strains, locus YPR163C, strain tif3, stronger effect = lower value 0.991 | S. cerevisiae deletion strains, locus YPR167C, strain met16, stronger effect = lower value 0.969 | S. cerevisiae deletion strains, strain wtn01, stronger effect = lower value 1 | S. cerevisiae strains, strain wild type, stronger effect = lower value 1

— PubChem BioAssay AID1159580 (chemical genetic matrix, 2015)
